High-throughput results: PubChem, The Scripps Research Institute Molecular Screening Center
A selection: hits, their analogues and other compounds. The true share with any hit is near 3.4%.
PAFAH2 inh: PAFAH2 (human) inhibition | Q99487 | recombinant PAFAH2, FP-rhodamine activity probe, fluorescence polarization | inhibition, % at 3.39 µM | 340,000 compounds, 0.99% hits;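 active = inhibition above the mean over all tested compounds plus 3 SD, cut at about 30% in these data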;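 also: inhibitors block probe labeling of enzyme so polarization drops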
PAFAH1B3 inh: blocks human PAF acetylhydrolase 1B catalytic subunit 3; Q15102; recombinant PAFAH1B3, FP-rhodamine probe, fluorescence polarization; inhibition, % at 3.39 µM; 340,000 compounds, 0.28% hits;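 active = inhibition above the screen-wide average of all tested compounds plus 3 SD, cut at about 25% in these data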
PP1 inh: blocks human PP1-alpha phosphatase, a PP5 counter-screen; P62136; purified PP1alpha, OMFP fluorescence; inhibition, % at 6.7 µM; 320,000 compounds, 0.9% hits; AID 2235;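 active = inhibition above the mean inhibition of all tested compounds plus 3 SD, computed separately for each screening campaign, cut at about 15% in these data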
PAFAH1B2 inh: inhibitors of human PAFAH1B2 | P68402 | 340,000 compounds, 1.2% hits | recombinant PAFAH1B2, FP-rhodamine activity probe, fluorescence polarization | inhibition, % at 3.39 µM;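 active = inhibition above the mean of all tested compounds plus 3 SD, cut at about 24% in these data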
PP5 primary: blocks human protein phosphatase 5 activity; P53041; purified PP5c, OMFP substrate fluorescence; AID 1987; 320,000 compounds, 0.18% hits; inhibition, % at 6.7 µM;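 active = inhibition above the campaign's mean inhibition across all tested compounds plus 3 SD, cut at about 9.5% in these data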
Target sequence (P53041 whole entry, looked up): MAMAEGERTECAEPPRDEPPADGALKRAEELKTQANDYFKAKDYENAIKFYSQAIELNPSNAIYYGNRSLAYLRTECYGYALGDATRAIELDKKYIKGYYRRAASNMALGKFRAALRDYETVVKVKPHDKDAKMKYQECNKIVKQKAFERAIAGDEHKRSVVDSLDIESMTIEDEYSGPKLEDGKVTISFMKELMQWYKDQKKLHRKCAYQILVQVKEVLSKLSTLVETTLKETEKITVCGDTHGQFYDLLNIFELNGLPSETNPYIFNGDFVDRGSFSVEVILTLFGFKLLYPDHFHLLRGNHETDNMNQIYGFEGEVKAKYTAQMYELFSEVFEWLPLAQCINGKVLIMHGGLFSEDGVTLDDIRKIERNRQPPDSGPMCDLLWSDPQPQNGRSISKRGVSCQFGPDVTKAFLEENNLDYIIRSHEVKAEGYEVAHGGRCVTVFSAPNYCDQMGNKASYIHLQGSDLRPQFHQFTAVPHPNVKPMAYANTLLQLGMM
pPAFAH FP inh: pPAFAH (human) enzyme inhibition; inhibition, % at 3.39 µM; 330,000 compounds, 1.5% hits; recombinant pPAFAH, FP-rhodamine probe fluorescence polarization; AID 463082; Q13093;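 active = inhibition above the mean inhibition across the screen plus 3 SD, cut at about 25% in these data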;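 also: inhibitors block binding of the rhodamine activity-based probe so polarization drops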
Of the large screens only hits and unclear results are named; the others gave an inactive call.

COc1cccc(/C=C/C(=O)OCC(=O)Nc2ccc(Cl)cn2)c1	PAFAH2 inh 32
CCOc1ccc(CCNC(=O)C(CCC(N)=O)NC(=O)OCc2ccccc2)cc1OCC (configuration not stated)	none
CSCCC(NC(=O)c1ccco1)C(=O)NCc1ccc(F)cc1 (configuration not stated)	none
CCCCC[C@H](O)/C=C/[C@H]1[C@H](O)CC(=O)[C@@H]1CCCCCCC(=O)O	none (no result: PAFAH2 inh, PAFAH1B3 inh, PAFAH1B2 inh)
C=CC[C@@H](CC(=O)OC(C)(C)C)C(=O)OC[C@@H]1CCCN1C(=O)[C@@H](CC=C)CC(=O)N(CCO)Cc1ccccc1	none (no result: PP1 inh, PP5 primary)
CC(C)c1c(O)ccc2c1CC[C@H]1C(C)(C)CCC[C@]21C	none (no result: PP1 inh, PP5 primary, pPAFAH FP inh)
N#CCC(=O)c1ccccc1Oc1ccc(Cl)cc1	pPAFAH FP inh 25
CNC(=O)COC(=O)c1ccc(NS(=O)(=O)c2ccc3c(c2)OCCO3)cc1	none
CC(=O)N1CCOc2ccc(S(=O)(=O)NCc3ccc(C)cc3)cc21	PAFAH1B2 inh 33.7
N#Cc1c(-c2ccccc2)nc(SCC(=O)N(c2ccccc2)c2ccccc2)[nH]c1=O	PAFAH1B2 inh 38.9
COc1ccc2[nH]c(C(=O)NCCN3CCOCC3)cc2c1	PAFAH1B2 inh 36
Oc1ccc(Cc2ccccc2Cl)c(O)c1	none (no result: PP1 inh, PP5 primary, pPAFAH FP inh)
COc1ccc(/C=N/N=C2/NC(=O)C(CC(=O)O)S2)cc1OCc1ccc(Cl)cc1 (configuration not stated)	none
Nc1ccc2cc3[nH]c4cc(N)ccc4c3nc2c1	none (no result: PP1 inh, PP5 primary, pPAFAH FP inh)
NS(=O)(=O)c1cccc(NC(=O)COC(=O)CSCc2ccccc2)c1	pPAFAH FP inh 28 (no result: PP1 inh, PP5 primary)
CC(NC(=O)COC(=O)c1ccc(N(C)C)cc1)c1ccccc1 (configuration not stated)	PAFAH2 inh 79, pPAFAH FP inh 33
O=C(NCCc1ccc(Cl)cc1)C1CCCN1C(=O)Nc1ccccc1 (configuration not stated)	PAFAH1B2 inh 26
CC(=O)C1=C(C)NC(SCC(=O)c2ccc(Cl)cc2Cl)=C(C#N)C1c1ccco1 (configuration not stated)	pPAFAH FP inh 28
COc1cc(OC)c(C2C(C(=O)Nc3ccccc3)=C(C)Nc3ncnn32)cc1OC (configuration not stated)	none
COC(=O)c1c(C)[nH]c(C(=O)COC(=O)CCNS(=O)(=O)c2cccc(C(F)(F)F)c2)c1C	pPAFAH FP inh 32.7
CCN(CC)S(=O)(=O)c1ccc(NC(=O)COC(=O)c2ccc(NC(=O)CC#N)cc2)cc1	pPAFAH FP inh 26
CCCCC1=CC2=C(c3ccco3)C(=O)C(C)(OC(=O)c3ccc(OC)cc3)C(=O)C2=CN1Cc1ccco1 (configuration not stated)	PP1 inh 16.1
CC(C)(C)c1ccc(C(=O)n2cnc3ccccc32)cc1	none
O=C(CCCN1C(=O)/C(=C/c2ccccc2Cl)SC1=S)NNC(=O)c1ccc(Cl)cc1	none
CC(CCc1ccc(O)cc1)NCCc1ccc(O)c(O)c1 (configuration not stated)	none
Cc1cc(=O)[nH]c2ccc(S(=O)(=O)Nc3ccccc3)cc12	pPAFAH FP inh 26
CC(=O)c1cccc(NC(=O)c2ccc(NC(=O)CCS(=O)(=O)c3cccs3)cc2)c1	none
CCOC(=O)C1=C(CSc2nc3c(cc2C#N)CN(C)CC3)OC(N)=C(C#N)C1c1ccc(Cl)cc1 (configuration not stated)	pPAFAH FP inh 29
COc1ccc(NC(=O)COC(=O)C23CC4CC(CC(O)(C4)C2)C3)cc1Cl	none (no result: PP1 inh, PP5 primary)
O=S(=O)(Nc1ccc(O)c(NS(=O)(=O)c2ccccc2)c1)c1ccccc1	none
CCOC(=O)c1c(NC(=O)CSc2nnc(C)c(=O)[nH]2)sc2c1CCCC2	PAFAH1B2 inh 67.7, pPAFAH FP inh 26.8
CCN(C(=O)Cc1c(C(=O)O)n(CC)c2ccccc12)c1cccc(C(F)(F)F)c1	none
C[C@@H](NC(=O)c1nc[nH]c1C(=O)NCc1ccccc1)c1ccccc1	none
CC(C)CNC(=O)c1cc(=O)[nH]c2ccc(S(=O)(=O)Nc3ccc(F)cc3)cc12	pPAFAH FP inh 27
O=C(NCC1COc2ccccc2O1)C1CCN(S(=O)(=O)c2ccc(Cl)cc2)CC1 (configuration not stated)	PAFAH1B2 inh 29
Cc1ccc(S(=O)(=O)NC(=O)c2ccc(-c3ccc(-c4ccccc4)cc3)o2)c(C)c1	PP1 inh 16 (no result: PAFAH2 inh, PAFAH1B3 inh, PAFAH1B2 inh)
CC(Oc1ccc(Cl)cc1Cl)C(=O)NC1=NN(c2ccccc2)C(=O)C1 (configuration not stated)	PP1 inh 17
Cc1cc(=O)oc2ccc(OC(C)C(=O)O)cc12 (configuration not stated)	none
CCOc1cc(C(N)=O)cc(OCC)c1OCC	none
O=C1CSC(=S)N1N=Cc1ccc(Cl)s1	none (no result: PP1 inh, PP5 primary, pPAFAH FP inh)
COC(=O)C(Cc1ccc(O)cc1)NC(=O)C(C)NC(=O)c1ccc(C(C)(C)C)cc1 (configuration not stated)	PAFAH1B2 inh 27
Cc1ccc(C(=O)Nc2ncc(Cc3ccc(F)cc3)s2)o1	PAFAH1B2 inh 28
